Two compounds from the supplement of paper PMC9942566 can be followed below.

± gives the standard deviation of the averaged measurements.

One assay concerns Serratia marcescens K904 PosmB-luxCDABE reporter (pMQ747). Briefly: PosmB-lux reporter fold induction (RLU/OD600 relative to no-compound control), highest over Biolog concentrations; higher = stronger reporter activation. The following applies: Biolog plate: PM13; well positions: C9-12; ΔrcsB mutant CMS5177; 4 h. The protocol: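 Serratia marcescens K904 (wild type) or its isogenic ΔrcsB mutant, carrying the Rcs-dependent PosmB-luxCDABE reporter plasmid pMQ747, was grown in LB at OD600 0.1 in Biolog Phenotype MicroArray plates PM11-20 for 4 h at 30-32°C. Each compound is present at 3-4 proprietary concentrations (not stated); per the Fig. S1 legend the value given is the highest fold over those wells. Three independent trials.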
As to `[K+].[K+].[O]=[Cr](=[O])([O-])[O-]` [Potassium chromate], the “PosmB-lux reporter fold induction” value came to 1.87 ± 0.86.

The assay is the same for the next values; noted with them: Biolog plate: PM18; well positions: F1-4; ΔrcsB mutant CMS5177; 4 h.
Turning to `NNC(N)=O` [semicarbazide], the “PosmB-lux reporter fold induction” value came to 3.86 ± 1.5.
